Several values for one entry are separate records, joined by “and”; a condition that tells them apart may be missing. Equal entries are not always repeated. Inconclusive results are not listed. Some structures have more than one record in an assay (separate samples or runs), and their calls can disagree. Activity calls are given as the source filed them. Unless noted, calls come from the whole dose curve; as a rule, active = well fitted curve in the direction sought with a large enough effect in the repeat runs; inconclusive = weak or mixed curves; inactive = no such curve, though single readings can be large; an effect the other way counts as inactive or inconclusive.
Assays:
[1] = qHTS assay to identify small molecule agonists of the hypoxia (HIF-1) signaling pathway - cell viability counter screen (AID 1224844; calls by dose curve; note: nearly all actives have a fitted effect of over 50% in size)
Summary of the method: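 HRE-bla ME-180 cells, 2,000/well in 0.5% dialyzed FBS medium, treated 17 h at 37C with compounds. Viability read in the same wells as the bla reporter, by CellTiter-Glo luminescence after 30 min at room temperature.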

[2] = qHTS assay to identify small molecule agonists of H2AX (AID 1224845; active = well fitted activation curve with a large enough effect in the signal ratio in the repeat runs, not every such curve was filed as active; the % refers to the signal ratio)
Summary of the method: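 Wild-type CHO-K1 cells plated overnight, then exposed 3 hr at 37C to compounds at 15 concentrations (0.76% DMSO). Lysed, then HTRF anti-pH2AX(S139)-cryptate/anti-H2AX-d2 detection after 24 hr at room temperature; emissions 665 and 620 nm.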

[3] = qHTS assay to identify small molecule agonists of the hypoxia (HIF-1) signaling pathway (AID 1224846; active = well fitted activation curve with a large enough effect in the signal ratio in the repeat runs, not every such curve was filed as active; the % refers to the signal ratio)
Summary of the method: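 HRE-bla ME-180 beta-lactamase reporter cells in medium with 0.5% dialyzed FBS, pre-incubated 5 h then exposed to compounds 17 h at 37C, 5% CO2; reporter induction read with CCF4-AM FRET substrate.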

[4] = qHTS RealTime-Glo MT Cell Viability Assay in HepG2 cells - 24 hour (AID 1224867); note: nearly all actives have a fitted effect of over 50% in size
Summary of the method: (§1)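 Cell number in HepG2 cultures estimated from NanoLuc luminescence generated by metabolic reduction of a prosubstrate by living cells. The homogeneous, nonlytic format allowed repeated reads at 0, 8, 16, 24, 32 and 40 h of compound exposure.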

[5] = qHTS RealTime-Glo MT Cell Viability Assay in HEK293 cells - 32 hour (AID 1224868); note: nearly all actives have a fitted effect of over 50% in size; note: potency is the fitted concentration of half-maximal effect
Summary of the method: (§2)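 Homogeneous bioluminescent viability format in HEK293 cells (600 cells/well). Following 5 h at 37 C/5% CO2, 23 nL compound was pintooled; the signal was measured repeatedly during 40 h incubation.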

[6] = A CellTox Green Cytotoxicity Assay to monitor cytotoxicity in HEK293 cells - 0 hour (AID 1224869); note: nearly all actives have a fitted effect of over 50% in size; note: potency is the fitted concentration of half-maximal effect
Summary of the method: (§3)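 HEK293 cells, 600/well, were preincubated 5 hours and then exposed to compounds at 37 C for up to 40 hours. A cell-impermeant cyanine dye staining dead-cell DNA was read by fluorescence at 0, 8, 16, 24, 32 and 40 h time points.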

[7] = qHTS RealTime-Glo MT Cell Viability Assay in HepG2 cells - 40 hour (AID 1224870); note: nearly all actives have a fitted effect of over 50% in size
Summary of the method: (§4)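 HepG2 cells mixed with RealTime-Glo MT reagents (NanoLuc plus cell-permeant prosubstrate) were seeded at 600 cells/well, incubated 5 h at 37 C/5% CO2, then pinned with compounds in DMSO; nonlytic luminescence tracked viability during 40 h treatment.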

[8] = A CellTox Green Cytotoxicity Assay to monitor cytotoxicity in HEK293 cells - 40 hour (AID 1224871); note: nearly all actives have a fitted effect of over 45% in size; note: potency is the fitted concentration of half-maximal effect
Summary of the method: as §3

[9] = qHTS RealTime-Glo MT Cell Viability Assay in HEK293 cells - 16 hour (AID 1224872); note: nearly all actives have a fitted effect of over 50% in size; note: potency is the fitted concentration of half-maximal effect
Summary of the method: as §2

[10] = qHTS RealTime-Glo MT Cell Viability Assay in HepG2 cells - 8 hour (AID 1224873); note: nearly all actives have a fitted effect of over 55% in size
Summary of the method: as §4

[11] = qHTS RealTime-Glo MT Cell Viability Assay in HEK293 cells - 40 hour (AID 1224874); conditions: RealTime-Glo luminescence; max response: stronger effect = lower value; note: nearly all actives have a fitted effect of over 50% in size; note: potency is the fitted concentration of half-maximal effect
Summary of the method: (§5)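 600 cells/well were plated with the nonlytic NanoLuc/prosubstrate reagent, pre-incubated 5 h, then given 23 nL of compound in DMSO. Incubation at 37 C for 40 h, with luminescence from viable-cell-reduced substrate read repeatedly from 0 h.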

[12] = A CellTox Green Cytotoxicity Assay to monitor cytotoxicity in HEK293 cells - 24 hour (AID 1224875); note: nearly all actives have a fitted effect of over 45% in size
Summary of the method: as §3

[13] = A CellTox Green Cytotoxicity Assay to monitor cytotoxicity in HepG2 cells - 16 hour (AID 1224876); note: nearly all actives have a fitted effect of over 45% in size
Summary of the method: (§6)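 HepG2 cells, 600/well, preincubated 5 h with CellTox Green dye, then exposed to Tox21 compounds in DMSO at 37 C for up to 40 h. Dead-cell DNA fluorescence read at the indicated time point.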

[14] = qHTS RealTime-Glo MT Cell Viability Assay in HepG2 cells - 32 hour (AID 1224877); note: nearly all actives have a fitted effect of over 55% in size
Summary of the method: as §1

[15] = A CellTox Green Cytotoxicity Assay to monitor cytotoxicity in HepG2 cells - 24 hour (AID 1224878); note: nearly all actives have a fitted effect of over 45% in size; note: potency is the fitted concentration of half-maximal effect
Summary of the method: as §6

[16] = A CellTox Green Cytotoxicity Assay to monitor cytotoxicity in HepG2 cells - 40 hour (AID 1224879); note: nearly all actives have a fitted effect of over 40% in size; note: potency is the fitted concentration of half-maximal effect
Summary of the method: as §6

[17] = qHTS RealTime-Glo MT Cell Viability Assay in HEK293 cells - 0 hour (AID 1224880)
Summary of the method: as §5

[18] = qHTS assay to identify small molecule agonists of H2AX - cell viability counter screen (AID 1224847; calls by dose curve; note: top concentration of the series differs between compounds; nearly all actives have a fitted effect of over 30% in size)
Summary of the method: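 CHO-K1 cells plated overnight at 37C, then exposed 3 h at 37C to compounds at 15 concentrations (0.76% DMSO final). Viability by CellTiter-Glo luminescence after 30 min at room temperature.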

[19] = qHTS assay to identify small molecule antagonists of the estrogen related receptor (ERR) signaling pathway from Tox21 library (AID 1224848); note: nearly all actives have a fitted effect of over 50% in size
Summary of the method: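 Screening used an ERR reporter line supplied by NTP, exposed for 18 h at 37 C to library compounds delivered in DMSO. Signal was luciferase luminescence developed with ONE-Glo at room temperature for 30 min.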

[20] = qHTS assay to identify small molecule agonists of the estrogen related receptor (ERR) signaling pathway from Tox21 library (AID 1224849; calls by dose curve; note: nearly all actives have a fitted effect of over 15% in size); conditions: ERR reporter cell line, ONE-Glo luciferase, 18 h; at 92.4 µM (top of the series)
Summary of the method: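 ERR reporter cells (NTP line) pre-incubated 6 hours at 37 C, then exposed to compounds for 18 hours at 37 C. ONE-Glo luciferase luminescence was read after 30 minutes at room temperature.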
% is set by controls: 0 for no effect and ±100 for the full control effect.

O=NN(c1ccccc1)c1ccccc1
inactive: Potency [1] | Potency [2] | outcome [3] | Potency [4] | Potency [5] | Potency [6] | Potency [7] | Potency [8] | Potency [9] | Potency [10] | max response [11] 1.85% and 24% | Potency [12] | Potency [13] | Potency [14] | Potency [15] | Potency [16] | Potency [17]

CCCCCCCCCCCCCl
inactive and 12.3 µM (active): Potency [15] | Potency [16]
inactive and 17.4 µM (active): Potency [8]
inactive and 24.5 µM (active): Potency [6]
inactive: Potency [1] | Potency [2] | outcome [3] | Potency [18] | Potency [5] | Potency [7] | Potency [9] | max response [11] 0% and 16.5% | Potency [14] | Potency [17]

CCOS(=O)(=O)OCC
inactive: Potency [1] | Potency [2] | outcome [3] | Potency [4] | Potency [5] | Potency [6] | Potency [7] | Potency [8] | Potency [9] | Potency [10] | max response [11] 6.05% | Potency [14] | Potency [15] | Potency [16]

CSc1nc(NC(C)C)nc(NC(C)C)n1
inactive: Potency [1] | Potency [2] | outcome [3] | Potency [19] | activity change, positive = activation [20] -11% and -12.6% | Potency [4] | Potency [5] | Potency [6] | Potency [7] | Potency [8] | Potency [9] | Potency [10] | max response [11] -22.1% | Potency [12] | Potency [13] | Potency [14] | Potency [15] | Potency [16] | Potency [17]

CC(C)COC(=O)c1ccccc1C(=O)OCC(C)C
inactive: Potency [1] | Potency [2] | outcome [3] | Potency [18] | Potency [4] | Potency [5] | Potency [6] | Potency [7] | Potency [8] | Potency [9] | max response [11] 8.51% and 5.74% | Potency [12] | Potency [13] | Potency [14] | Potency [15] | Potency [16] | Potency [17]

O=NN1CCOCC1
inactive: Potency [1] | Potency [2] | outcome [3] | Potency [18] | Potency [6] | Potency [7] | Potency [8] | max response [11] -0.852% | Potency [12] | Potency [13] | Potency [14] | Potency [15] | Potency [16] | Potency [17]
active: Potency [11] 1950 nM
inactive and 3.47 µM (active): Potency [9]
inactive and 2.19 µM (active): Potency [5]

CNC(=S)S
inactive: Potency [1] | Potency [2] | outcome [3] | Potency [4] | Potency [5] | Potency [6] | Potency [7] | Potency [8] | Potency [9] | Potency [10] | max response [11] 24.9% and 0.0192% | Potency [12] | Potency [13] | Potency [14] | Potency [15] | Potency [16] | Potency [17]

C[N+](C)(C)C
inactive: Potency [1] | Potency [2] | outcome [3] | Potency [18] | Potency [5] | Potency [6] | Potency [7] | Potency [8] | Potency [9] | max response [11] 4.13% and -0.266% | Potency [12] | Potency [13] | Potency [14] | Potency [15] | Potency [16]

CC1=C(C(=O)Nc2ccccc2)SCCO1
inactive: Potency [1] | Potency [2] | outcome [3] | activity change, positive = activation [20] -23.3% and -26.7% | Potency [4] | Potency [5] | Potency [6] | Potency [7] | Potency [8] | Potency [9] | max response [11] -20.6% and -17.9% | Potency [12] | Potency [14] | Potency [15] | Potency [16] | Potency [17]

COC(=O)Nc1nc2ccccc2[nH]1
inactive: Potency [1] | Potency [2] | outcome [3] | Potency [18] | Potency [4] | Potency [6] | Potency [7] | Potency [8] | Potency [9] | Potency [10] | Potency [13] | Potency [14] | Potency [15] | Potency [17]
active: Potency [16] 5.49 µM and 11 µM

CC(C)(C#N)N=NC(C)(C)C#N
inactive: Potency [1] | Potency [2] | outcome [3] | Potency [18] | Potency [4] | Potency [5] | Potency [6] | Potency [7] | Potency [8] | Potency [9] | max response [11] 5.82% and -2% | Potency [12] | Potency [13] | Potency [14] | Potency [15] | Potency [16] | Potency [17]

Source: PubChem BioAssay (Tox21)
